High-throughput results (PubChem)
IL-2 act: qHTS of IL-2 Activators | IL-2 activation reporter assay, cell-based qHTS; stimulated with anti-CD3/CD4/CD28 beads; in transgenic mouse T cells | activation, % (series mostly up to about 46 µM) | hit rate 0.065% among 360,000 | AID 652025, 2013; in the data active means activation above about 50%; inconclusive means mostly about 30% to 49%; further: 0% is about no effect
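Readout: EGFP and DsRed signals by fluorescent plate cytometry. Unstimulated transgenic mouse T cells received compound 60 min before antibody-bead stimulation, then incubated 18 h at 37 degrees C.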
BRCA1 expr up: qHTS Assay to Identify Small Molecule Activators of BRCA1 Expression; MCF7-BRCA1-FFLuc reporter, luminescence, 48 h; response scale: scaled: vehicle 0%, 10 µM genistein 100%; Potency, µM (doses to about 46.1 µM), without a hit: at the highest dose activation, usual class: activators; hit rate 1.1% among 380,000; AID 624202, 2012; further: potency means the concentration at half of the fitted maximal effect; nearly all actives have a fitted effect of over 80% in size
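48 h compound treatment of MCF7-BRCA1-FFLuc cells (phenol-red free MEM, 37 °C), then 15 min with luciferase substrate and luminescence imaging.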
a7 integrin act: qHTS for Activators of Integrin-Mediated Alleviation for Muscular Dystrophy | alpha7betagal myoblasts, beta-gal FDG fluorescence, 48 h | AID 624291, 2012 | Potency, µM (doses to about 38.3 µM), for inactives: at the top dose activation, most hits filed as activators | hit rate 0.064% among 350,000;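 further: potency means the concentration at half of the fitted maximal effect; 100% = response of the positive control SU9516; nearly all actives have a fitted effect of over 60% in size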
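alpha7betagal+/- myoblasts (passage 13, 250/well) treated 48 h at 37C with compounds at 1:260 dilution of DMSO stock. Lysed, then beta-galactosidase activity read as FDG fluorescence (ex 480/em 540) after 30 min, with pre-read for autofluorescence.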
Anesthetic bind: qHTS Assay for Identification of Novel General Anesthetics; Potency, µM (highest dose often 77.5 µM), without a hit: at the highest dose activity change, negative = displacement, most hits filed as inhibitors; apoferritin/1-aminoanthracene competitive binding, fluorescence; hit rate 0.074% among 350,000; further: potency means the concentration at half of the fitted maximal effect; on the % scale 0 is the no-effect control and ±100 the full control effect; nearly all actives have a fitted effect of over 20% in size
Target sequence (P02791 2-175 limits assumed): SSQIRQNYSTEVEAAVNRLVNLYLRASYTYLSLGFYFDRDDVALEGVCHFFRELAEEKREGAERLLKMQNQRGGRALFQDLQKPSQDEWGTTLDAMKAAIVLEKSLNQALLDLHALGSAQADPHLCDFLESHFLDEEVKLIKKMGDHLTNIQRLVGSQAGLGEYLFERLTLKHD
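10 uM apoferritin + 50% sat. 1-AMA, PBS; cpd 10 min RT; Ex380/Em535 endpoint; normalized to free probe vs complex; 4-param Hill fit; propofol titration as pos. ctrl.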
PKM2 activator: qHTS Assay for Activators of Human Muscle isoform 2 Pyruvate Kinase; purified PKM2, Kinase-Glo ATP luminescence, activation; response scale: 0% is enzyme alone, no compound; Pyruvate kinase PKM (Homo sapiens), P14618; hit rate 0.34% among 260,000; Potency, µM (highest dose often 57.5 µM), without a hit: top-dose activation, most hits filed as activators; further: potency means the concentration at half of the fitted maximal effect; on the % scale 0 is the no-effect control and ±100 the full control effect; nearly all actives have a fitted effect of over 55% in size
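hPK-M2, >95% pure; 0.1 mM ADP / 0.5 mM PEP final; imidazole pH7.2 buffer w/ 7 mM MgCl2, 50 mM KCl; 1 h RT; Kinase-Glo lum. Intermediate enzyme activity for dual inhibitor/activator qHTS.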
An asterisk follows results filed as active; ? = inconclusive; . = not tested or not shown; [ ] = remark or other dose. Most compounds without a hit are left out; they make up all but 1.3% or so of the library. Unless noted, the call rests on the fitted dose curve; in most records, active means well fitted curve in the direction sought with a large enough effect; inconclusive means small, poorly fitted or top-dose-only effect, or another doubt; inactive means no such curve, though single readings can be large; an effect the other way counts as inactive or inconclusive.

SMILES	IL-2 act	BRCA1 expr up	a7 integrin act	Anesthetic bind	PKM2 activator
Clc1ccc(COc2ccccc2-c2ccnc3ncnn23)cc1	0	11µM*	17%	-9%	-3%
COc1ccc(C(C)NC(=O)CN(c2cc(OC)ccc2OC)S(=O)(=O)c2ccccc2)cc1 (stereo not given)	.	.	.	2%	.
NCCc1cnc(-c2cccc(C(F)(F)F)c2)[nH]1	.	.	.	2%	.
Cn1c(=O)c2c(nc(Sc3ncnn3CC(=O)NC3CCCCC3)n2C)n(C)c1=O	0	3%	11µM*	-7%	-3%
Cc1cc(=O)n(CC(=O)NC(C)c2ccccc2)c2c1c(C)nn2-c1cccc(F)c1 (stereo not given)	.	.	.	40%	.
COCCOC(=O)c1c(C)nc(SCC(=O)Nc2ccc(OC)cc2)c(C#N)c1-c1ccco1	1	-16%	2%	?	4%
O=C(CCS(=O)(=O)Cc1ccccc1)Nc1ncc([N+](=O)[O-])s1	-3	8.9µM*	-55%	-4%	-1%
CN(C(=O)C1CCC(=O)N(Cc2cccc(F)c2)C1)C1CCCCC1 (stereo not given)	7	7.9µM*	-54%	-9%	-7%
N#CC1=C(N)Oc2cc(O)ccc2C1c1ccncc1 (stereo not given)	1	-2%	18%	4%	20µM*
COc1cccc(NC(=O)CSc2nc3n[nH]c(C)c3c(=N)n2-c2cccc(OC)c2)c1	0	-45%	-15%	-13%	25µM*
CCCc1ccc(C(=O)/C=C/N(C)C)cc1	-2	13µM*	52%	-23%	-20%
CC(=O)N[C@@H](CSC(=O)[C@]1([C@@H](O)C(C)C)NC(=O)[C@H](C)[C@@H]1O)C(=O)O	.	.	.	7%[15.3 µM]	.
CCOc1ccc(OCCn2nnc3ccccc3c2=O)cc1	-3	1µM*	?	-16%	2%
CCCCCCNc1ccc(/C=C/c2ccnc3ccccc23)cc1	.	-24%	.	.	.
Nc1ccc(C#Cc2ccc3c(=O)c4ccccc4oc3c2)cc1	-4	10µM*	27%	-9%	-5%
O=C(CCc1ccccc1)Nc1nc2c(F)cc(F)cc2s1	-2	10µM*	5%	-1%	3%
Cc1cc2c(cc1S(=O)(=O)N(C)c1ccccc1)n(C)c(=O)n2C	0	-13%	43%	-6%	13µM*
COc1ccc(C(=O)N(Cc2ccco2)Cc2cccs2)c(O)c1	-3	20%	-21%	?	4%
COc1ccc2c(c1)CC/C(=C/c1ccco1)C2=O	-6	3.5µM*	-7%	1%	-24%
COc1cccc(NC(=O)Nc2cccs2)c1	0	13µM*	-19%	5%	-2%
O=C(Nc1ccncc1)Nc1ccc(F)cc1F	-4	38%	-46%	-7%	-19%
CCCCn1cnc2c(cnn2-c2ccc(F)cc2)c1=O	0	?	-12%	-13%	0%
COc1ccccc1N1CCN(C(=O)CSc2nc(-c3ccc(C(C)C)cc3)no2)CC1	.	.	.	70%	.
Cc1ccc(OCC(=O)N2CCN(S(=O)(=O)c3ccc4c(c3)OCCO4)CC2)c(C)c1	0	-2%	2µM*	.	.
O=C(CCC(=O)Nc1ccccc1)N/N=C/c1ccco1	-1	-11%	9%	?	-3%
SMILES	IL-2 act	BRCA1 expr up	a7 integrin act	Anesthetic bind	PKM2 activator
N/C(=N\OC(=O)c1ccc([N+](=O)[O-])cc1)c1cccnc1	3	?	18%	-2%	-13%
O=c1c2ccccc2nnn1CSc1nnnn1-c1ccc(O)cc1	2	0%	-16%	-12%	14µM*
CCOC(=O)c1c(NC(=O)/C=C/c2ccc(C)o2)sc(C)c1C	-3	-82%	36%	-10%	-3%
c1ccc(OCc2nc(-c3ccccc3)no2)cc1	1	93%	-2%	-5%	10%
CCOc1ccccc1C(=O)NC1(C(F)(F)F)C(=O)Nc2c1c(=O)[nH]c(=O)n2-c1ccccc1 (stereo not given)	.	.	.	6%	.
O=C(CSCCO)Nc1ccc(C2CCCCC2)cc1	0	63%	-37%	7.1µM*	-1%
CCCCCCC1=Cc2cc(OC)c(OC)cc2C(C(C(C)=O)C(=O)OCC)O1 (stereo not given)	.	.	.	-14%[15.3 µM]	.
